Source: PubChem BioAssay (EPA / NIEHS)
The source holds several records for some structures; these can differ, active in one and inactive in another. Active and inactive are the calls of the source. Rule for the calls: active = hit-call score of the fitted dose curve at least 0.9, where 1 is the maximum; inactive = score below 0.9.

What follows are molecules tested on Interferon-gamma inducible Protein 10 (IP10), CXCL10 (gene 3627) (assay: BSK_hDFCGF_IP10: BioMAP Diversity Plus: hDFCGF Assay for Interferon-gamma inducible Protein 10 (IP10) Biomarker Activity (AID 2283053)). Settings: primary human foreskin fibroblasts; actives raise or lower the signal.
Description: BSK_hDFCGF is a cell-based, multiplexed-readout assay that uses foreskin fibroblast, a human skin primary cell, with measurements taken at 24 hours after chemical dosing in a 96-well plate.BSK_hDFCGF_IP10 is an assay component measured in the BSK_hDFCGF assay. It measures IP-10 antibody related to regulation of gene expression using ELISA technology.Data from the assay component BSK_hDFCGF_IP10 was analyzed into 1 assay endpoint. This assay endpoint, BSK_hDFCGF_IP10, was analyzed with bidirectional fitting relative to DMSO as the negative control and baseline of activity. Using a type of binding reporter, gain or loss-of-signal activity can be used to understand changes in the signaling as they relate to the gene CXCL10. Furthermore, this assay endpoint can be referred to as a primary readout, because this assay has produced multiple assay endpoints where this one serves a signaling function. To generalize the intended target to other relatable targets, this assay endpoint is annotated to the cytokine intended target family, where the subfamily is chemotactic factor.
The levels of cell surface (or secreted, indicated by the prefix "s") biomarker endpoints were measured by ELISA. Overt cytotoxicity to cells in confluent adherent cultures (all systems other than the BT system) was assessed by measuring total protein levels using sulforhodamine B (SRB) staining in parallel cultures at the time of biomarker measurements, indicated as SRB endpoints. For proliferation assays for adherent cell types, individual cell types are cultured at sub-confluence and relative cell numbers quantified by SRB staining at time points optimized for each system (48 h: 3C and CASM3C systems; 72 h: BT and HDF3CGF systems; 96 h: SAg system). SRB was performed by staining cells with 0.1% SRB after fixation with 10% TCA and reading wells at 560 nm.Viability and proliferation of PBMC (T cells) was quantified by Alamar Blue reduction for the SAg and BT systems. For PBMC viability (referred to as PBMC Cytotoxicity within the assay endpoint names), cells were plated (75,000/well in a 96-well plate) and then chemical samples added for 1 h before addition of activators, SEB and TSST-1 (20 ng/mL final concentration each). Cells were incubated for 90 h. Then, Alamar Blue (20 uL/well) (Invitrogen, Cat DAL1100) was added for 6 h, and the plates were read with a fluorescence microplate reader at 546/580 nm (excitation/emission). For PBMC proliferation, cells were plated and activated as above but incubated for only 16 h prior to addition of Alamar Blue. Plates were read after 6 h.

SMILES | AC50 | outcome
COc1nn(CSP(=S)(OC)OC)c(=O)s1 | 20 µM (active) | 
ClC1C(Cl)C(Cl)C(Cl)C(Cl)C1Cl (stereo not given) | 32.2 µM (active) | inactive
CC(C)OC(=O)Nc1cccc(Cl)c1 |  | inactive
CNC(=O)/C=C(\C)OP(=O)(OC)OC |  | inactive
CNC(=O)CSP(=S)(OC)OC |  | inactive
CCC(C)(NC(=O)c1cc(Cl)c(C)c(Cl)c1)C(=O)CCl (stereo not given) | 5.56 µM (active) | 
Cc1[nH]c(=O)n(C(C)(C)C)c(=O)c1Cl |  | inactive
CC1(C)C(C=C(Cl)Cl)C1C(=O)OC(C#N)c1ccc(F)c(Oc2ccccc2)c1 (stereo not given) |  | inactive
CCOCN(C(=O)CCl)c1c(C)cccc1CC | 20 µM (active) | 
O=S1OCC2C(CO1)C1(Cl)C(Cl)=C(Cl)C2(Cl)C1(Cl)Cl (stereo not given) | 29.5 µM (active) | 
[2H]C1([2H])[n+]2ccccc2-c2cccc[n+]2C1([2H])[2H] | 5.27 µM (active) | 
COC(=O)c1ccccc1S(=O)(=O)NC(=O)N(C)c1nc(C)nc(OC)n1 | 28.7 µM (active) | 
OCCOc1ccccc1 |  | inactive
COP(=S)(OC)Oc1ccc(SC)c(C)c1 |  | inactive
CC(C)(C)C(O)C(Oc1ccc(Cl)cc1)n1cncn1 (stereo not given) |  | inactive
CNC(=O)Oc1cccc(N=CN(C)C)c1 | 15.2 µM (active) | 
CC(C)(C)C(O)/C(=C\c1ccc(Cl)cc1Cl)n1cncn1 (stereo not given) | 36.5 µM (active) | 
O=C(O)CCCOc1ccc(Cl)cc1Cl |  | inactive
N#Cc1c(Cl)c(Cl)c(Cl)c(C#N)c1Cl | 0.148 µM (active) | 

SMILES | AC50 | outcome
COP(=O)(OC)OC=C(Cl)Cl |  | inactive
CCC(C)Nc1c([N+](=O)[O-])cc(C(C)(C)C)cc1[N+](=O)[O-] (stereo not given) | 15.3 µM (active) | 
CCC(C)(C)C(=O)OC1=C(c2ccc(Cl)cc2Cl)C(=O)OC12CCCCC2 | 10.3 µM (active) | 
N#CN |  | inactive
COc1cc(OC)nc(NC(=O)NS(=O)(=O)c2cc(NC=O)ccc2C(=O)N(C)C)n1 |  | inactive
Oc1cc(Cl)ccc1Oc1ccc(Cl)cc1Cl | 15.4 µM (active) [middle of 4 runs] | 
Cc1cc(C)nc(NC(=O)NS(=O)(=O)c2ccccc2C(=O)OC2COC2)n1 |  | inactive
COC(=O)c1ccccc1S(=O)(=O)NC(=O)Nc1nc(C)nc(OC)n1 |  | inactive
CCCN(CCOc1c(Cl)cc(Cl)cc1Cl)C(=O)n1ccnc1 | 30.7 µM (active) | 
CCN(CC)C(=O)SCc1ccc(Cl)cc1 |  | inactive
O=C(NC(=O)c1c(F)cccc1F)Nc1ccc(OC(F)(F)C(F)OC(F)(F)F)c(Cl)c1 (stereo not given) |  | inactive
Clc1ccccc1-c1nnc(-c2ccccc2Cl)nn1 | 14.5 µM (active) | 
C[C@H]1[C@H](c2ccc(Cl)cc2)SC(=O)N1C(=O)NC1CCCCC1 | 20 µM (active) | 
O=S(=O)(O)C(F)(F)C(F)(F)C(F)(F)C(F)(F)C(F)(F)C(F)(F)C(F)(F)C(F)(F)F | 21.7 µM (active) [middle of 7 runs] | inactive
O=[N+]([O-])/N=C1\NCCN1Cc1ccc(Cl)nc1 |  | inactive
O=C(Nc1ccccc1)Nc1cnns1 |  | inactive
COP(=S)(OC)Oc1ccc([N+](=O)[O-])cc1 | 20.3 µM (active) | 
CC(C)N(C(=O)COc1nnc(C(F)(F)F)s1)c1ccc(F)cc1 | 22.9 µM (active) | 
CN1CSC(=S)N(C)C1 | 16 µM (active) | 
